Among all 340,000 compounds or so, about 2,100 (0.62%) were called active.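 How the source made its calls: active means first-screen hits whose inhibition reached a set limit at any dose in the follow-up dose series; inconclusive means inhibition above the set first-screen limit but never retested; inactive means the rest.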 These entries were drawn from the full list. Entries with a potency or affinity are not part of this list.
Target: Rac GTPase-activating protein 1 (Homo sapiens) (UniProt Q9H0H5)
Experiment: blockers of MgcRacGAP-driven Rac1 GTP hydrolysis – biochemical, ADP Hunter fluorescence, primary and confirmatory, confirmation (AID 624330);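 further: fluorescence reports GDP produced by GAP-driven GTP hydrolysis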
Conditions: MgcRacGAP-stimulated Rac1 GTP hydrolysis, at 30 µM, hits give high values, GST-tagged Rac1 F28L mutant substrate

Rac GTPase-activating protein 1 (Homo sapiens), sequence (Q9H0H5 whole entry, looked up): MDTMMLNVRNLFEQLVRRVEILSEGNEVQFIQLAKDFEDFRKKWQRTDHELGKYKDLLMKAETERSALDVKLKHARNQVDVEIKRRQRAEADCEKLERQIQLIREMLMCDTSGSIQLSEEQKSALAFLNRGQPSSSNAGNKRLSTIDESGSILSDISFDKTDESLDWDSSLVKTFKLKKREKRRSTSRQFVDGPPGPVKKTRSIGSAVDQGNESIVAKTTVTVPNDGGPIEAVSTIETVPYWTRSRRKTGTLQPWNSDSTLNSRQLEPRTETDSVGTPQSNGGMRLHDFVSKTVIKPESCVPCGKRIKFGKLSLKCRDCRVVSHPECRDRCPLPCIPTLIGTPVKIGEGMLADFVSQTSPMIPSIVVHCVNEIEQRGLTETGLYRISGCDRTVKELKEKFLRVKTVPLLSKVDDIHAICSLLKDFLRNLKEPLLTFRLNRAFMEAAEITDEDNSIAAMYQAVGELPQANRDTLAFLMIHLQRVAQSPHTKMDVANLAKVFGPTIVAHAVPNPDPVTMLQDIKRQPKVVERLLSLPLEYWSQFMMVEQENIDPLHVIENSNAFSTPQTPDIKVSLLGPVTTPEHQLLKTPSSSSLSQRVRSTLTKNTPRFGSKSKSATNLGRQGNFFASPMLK

inhibition, inactive:
COc1ccc(C(=O)Nc2ccc(Oc3nc(C)nc4sc(-c5ccccc5)cc34)cc2)cc1OC 2.99%, CC(C)(C)NC(=O)C(c1ccc(O)cc1)N(C(=O)CCC(=O)Nc1nccs1)c1cccc(F)c1 (configuration not stated) 8.98%, COc1cc(/C=N/n2c(-c3ccccc3)n[nH]c2=S)cc(OC)c1OC 14.2%, COc1cc(/C=N/N2CCCCC2)cc(OC)c1O 17.9%, COc1cc(/C=N/n2c(C)nnc2C)cc(OC)c1OC 3.62%, COc1ccc(/C=N/n2c(-c3cc(C)[nH]n3)n[nH]c2=S)cc1 21.4%, O=C(COc1ccc(Cl)cc1)Nc1ccc(C(=O)NCc2cccnc2)cc1 9.05%, COc1ccc(NC(=O)c2cccc3ccccc23)cc1OC -23.3%, O=C(O)CCS(=O)(=O)c1ccccc1Cl -0.02%, COc1cccc(N(CC(=O)N2CCN(C)CC2)S(=O)(=O)c2ccc(C)cc2)c1 -2.09%, Cc1ccc(S(=O)(=O)N2CCN(c3ccc(C(=O)N4CCOCC4)cc3[N+](=O)[O-])CC2)cc1 3.02%, CC(=O)Nc1nonc1NC(=O)CSc1ncn[nH]1 1.36%, CCOC(=O)C1C(=O)N(C(=O)c2ccc(OC)cc2)CC1c1ccccc1 (configuration not stated) 3.29%, O=C(C[C@@H]1C/C=C\C[C@H](NC(=O)OCC2c3ccccc3-c3ccccc32)C(=O)OC[C@H]2CCCN2C1=O)NCCO 5.33%, O=C(N/N=C\c1cccnc1)c1ccc(Cl)cc1Cl 8.54%, CC(C)/C=C(/C(=O)c1ccc(Cl)cc1Cl)n1cncn1 7.69%, CN(C)c1ccc(/C=C(/C(=O)c2ccc(Cl)cc2Cl)n2cncn2)cc1 3.83%, COc1ccc(/C=C(/C(=O)c2ccc(Cl)cc2Cl)n2cncn2)cc1 11.7%, CCN(CC(=O)NCc1cccs1)C(=O)c1cccc(S(=O)(=O)N2CC(C)OC(C)C2)c1 (configuration not stated) -2.83%, O=C(Cn1ncc2c1-c1ccccc1OC2)N1CCc2ccccc21 2.35%, CCCCOc1ccc(C(=O)N/C(=C/C=C/c2ccccc2)C(=O)NCCCO)cc1 12.1%, O=S1c2ccccc2Nc2ccccc21 18.2%, COC(=O)/C(C#N)=C1/C=Cc2ccccc2N1 -5.37%, O=C(Cn1cc(C(=O)C(F)(F)F)c2ccccc21)Nc1ccccc1F 13.4%, O=C(O)C1(C(=O)O)CCCC1 1.88%, O=C(CCCCO)CCCCCCCC[C@H]1N[C@H](CO)[C@H](O)[C@@H]1O[C@@H]1O[C@H](CO)[C@@H](O)[C@H](O)[C@H]1O 6.38%, NC[C@H]1O[C@H](O[C@H]2[C@H](O)[C@@H](O[C@H]3O[C@H](CO)[C@@H](O)[C@H](N)[C@H]3O)[C@H](N)C[C@@H]2N)[C@H](N)C[C@@H]1O 6.29%, Cc1ccc(S(=O)(=O)N2CCN(C(=O)c3ccc(N4CCCCC4)c([N+](=O)[O-])c3)CC2)cc1 6.99%, COCCCC1CCN(C(=O)C2CCC(=O)N(Cc3cccc(F)c3)C2)CC1 (configuration not stated) 7.1%, O=S(=O)(/C(=C/c1ccc(C(F)(F)F)cc1)c1nc2ccccc2[nH]1)c1ccccc1 4.87%, CN1CCc2c1nc1ccccc1c2N (tested in a mixture with another compound) 13.1%, Cc1cccc2c(N)c3c(nc12)CCCC3 (tested in a mixture with another compound) 16.8%, COc1ccc(CNC(=O)Cn2cc3c(n2)CCCCC3)cc1 7.34%, O=C1OC(c2ccccc2)=N/C1=C\N1CCCCC1 -1.27%, O=C1OC(c2ccccc2)=C/C1=C/N1CCCCC1 30.7%, CCN(C(=O)c1c(C)noc1C)c1c(N)n(Cc2ccccc2)c(=O)[nH]c1=O 5.68%, CCn1c(=O)c(C(=O)NCc2ccc(F)cc2)c(O)c2ccccc21 10.4%, CSc1ccc(C#N)cc1NC(=O)c1ccc(Cl)cc1Cl 7.34%, NC1=NC(=O)/C(=C\c2cccs2)S1 -1.57%, NC1=NC(=O)/C(=C/c2cccs2)S1 4.92%, CCCn1c(N)c(C(=O)CSc2nnc(-c3cccs3)n2C2CC2)c(=O)[nH]c1=O 1.21%, O=C(CCN1CCN(c2ccccc2)CC1)NNC(=O)c1ccccc1 10.2%, CNS(=O)(=O)c1cc(N)ccc1C 5.24%, Cc1ccc(NS(=O)(=O)c2cc(N)ccc2Cl)c(C)c1 11.7%, Cc1cc(C)cc(NC(=S)N2CCCC2)c1 4.82%, CC(=O)c1ccc(N2CCN(c3ccnc4cc(Cl)ccc34)CC2)cc1 1.01%, C/C(=N/Nc1ccnc2cc(Cl)ccc12)c1ccc(N)cc1 18.6%, Clc1ccc2c(N/N=C/c3ccc(Br)cc3)ccnc2c1 7.12%, CCOc1ccc(Nc2ccnc3cc(Cl)ccc23)cc1 6.93%, COc1ccc(N2CCN(c3ccnc4cc(Cl)ccc34)CC2)cc1 13.2%, Oc1ccc(/C=N/Nc2ccnc3cc(Cl)ccc23)c(O)c1O 15.3%, C/C(=N/Nc1ccnc2cc(Cl)ccc12)c1ccc(O)cc1 18.6%, Clc1ccc(NNc2ccnc3cc(Cl)ccc23)cc1 6.46%, CN(C)CCNC(=O)NC(=O)c1ccc(Cl)cc1 7.5%, CCOCCCNC(=S)Nc1ccc2nc3n(c(=O)c2c1)CCCCC3 -1.06%, CC(C)C(=O)N1CCN(CCN2C(=O)c3cccc4cccc(c34)C2=O)CC1 12.5%, COC(=O)c1c(C)[nH]c(C(=O)C(C)OC(=O)c2ccco2)c1C (configuration not stated) 5.7%, Cc1ccc(N(C(C)C(=O)Nc2ccccc2C(=O)N2CCOCC2)S(C)(=O)=O)cc1C (configuration not stated) 10.3%, O=C1c2ccccc2C(=O)c2[nH]c(=O)[nH]c21 8.15%, COCCNC(=S)NNc1ccc(Cl)c(C(=O)O)c1 7.21%, CCOC(=O)c1c(N2C(=O)Nc3ccccc3N2O)sc2c1CCCCC2 14.2%, CC1(C(=O)O)CCC(C(N)=O)C1(C)C (configuration not stated) 5.23%, O=C(O)C1OC2OC3(CCCCC3)OC2C2OC3(CCCCC3)OC12 (configuration not stated) -5.5%, CC(=O)Nc1ccc(NC(=O)C(=O)c2cn(CC(=O)N3CCCC3)c3ccccc23)cc1 4.85%, Cc1cc(C)n2ncc(C(=O)NCc3ccccc3)c2n1 0.67%, CN(C)S(=O)(=O)c1cccc(NC(=S)N/N=C/c2cccc(O)c2)c1 2.96%, COc1cc(/C=N/NC(=S)Nc2cccc(C(=O)O)c2)cc(OC)c1OC 7.41%, COc1cc(/C=N/NC(=S)Nc2cccc(S(=O)(=O)N(C)C)c2)cc(OC)c1O -1.97%, COc1ccc(/C=N/NC(=S)Nc2cccc(C(=O)O)c2)cc1OC -9.15%, CCOC(=O)N1CCN(c2c(N3CCN(c4ccccc4OC)CC3)c(=O)c2=O)CC1 8.07%, O=C(COC(=O)c1ccc(Cl)c(S(=O)(=O)N2CCCCC2)c1)NCc1ccco1 5.55%, CCC(C)NS(=O)(=O)c1ccc(OCC(=O)Nc2ccc(F)cc2F)cc1 (configuration not stated) 4.64%, CCCOc1ccc(/C(O)=C2/C(=O)C(=O)N(CCCn3ccnc3)C2c2ccco2)cc1 (configuration not stated) 7.22%, COc1ccc(NC(=O)CN(c2cc(C)cc(C)c2)S(=O)(=O)c2c(C)n[nH]c2C)cc1 6.02%, C=CCc1ccc(OCCCCN2CC(C)OC(C)C2)c(OC)c1 (configuration not stated) 16.2%, C=CCc1cc(Cl)ccc1OCCN1CC(C)OC(C)C1 (configuration not stated) 26.3%, CC(=O)C1=C(O)C(=O)N(c2ccc(F)cc2)C1c1ccc(C)cc1 (configuration not stated) 9.06%, c1ccc(CN2CCN(Cc3c[nH]c4ccccc34)CC2)cc1 8.7%, COc1ccc(Br)cc1CN1CCN(S(=O)(=O)Cc2ccccc2)CC1 19.2%, COc1ccc(CN2CCN(Cc3c[nH]c4ccccc34)CC2)cc1 30.3%, COc1ccc(Br)cc1CN1CCSCC1 19.9%, COc1ccc(Br)cc1CN1CCCCCCC1 11.8%, COc1ccc(C(=O)C2CCCN(Cc3c[nH]c4ccccc34)C2)c(OC)c1 (configuration not stated) -5.48%, COc1ccc(S(=O)(=O)N2CCN(Cc3c[nH]c4ccccc34)CC2)cc1 -10.1%, COc1ccc(Br)cc1CN1CCCCCC1 25.6%, CCOc1ccc(NC(=O)Nc2c(C)n(C)n(-c3ccccc3)c2=O)cc1 0.15%, O=C(NCc1ccc(F)cc1)C1CCCN(S(=O)(=O)c2ccc(Br)s2)C1 (configuration not stated) 5.11%, COc1ccccc1NC(=O)C1=C(C)Nc2nc(-c3cccs3)nn2C1c1cccc(O)c1 (configuration not stated) 3.45%, Cc1c(C(=O)OCC(=O)Nc2c(C)n(C)n(-c3ccccc3)c2=O)cccc1[N+](=O)[O-] -3.37%, COc1ccc(C(=O)N/C(=C\c2cc(OC)c(OC)cc2[N+](=O)[O-])C(=O)NCC(=O)O)cc1 5.33%, COc1ccc(-c2nc3c(C(=O)NCCN(C)C)cccc3c3ccccc23)cc1 28.1%, CN(C)CCNC(=O)c1cccc2nc3cccc(F)c3nc12 14%

From PubChem BioAssay AID624330 (Southern Research Specialized Biocontainment Screening …, 2012)
